From ChEMBL document CHEMBL1961873, “Compounds: GSK PKIS; Assays: Nanosyn kinase panel” (2012)

Experiments:
[1] = molecular target: Serine/threonine-protein kinase 26 (Homo sapiens) (UniProt Q9P289); conditions: at 1 µM;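 further: mean inhibition of MST4 kinase activity, reported from the GSK PKIS inhibitor-set screening panel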
[2] = molecular target: Serine/threonine-protein kinase PAK 1 (Homo sapiens) (UniProt Q13153); conditions: at 0.1 µM
[3] = molecular target: Serine/threonine-protein kinase PAK 1 (Homo sapiens) (UniProt Q13153); conditions: at 1 µM
[4] = molecular target: Serine/threonine-protein kinase PAK 2 (Homo sapiens) (UniProt Q13177); conditions: at 0.1 µM
Sequence of Serine/threonine-protein kinase PAK 2 (Homo sapiens) (Q13177 whole entry): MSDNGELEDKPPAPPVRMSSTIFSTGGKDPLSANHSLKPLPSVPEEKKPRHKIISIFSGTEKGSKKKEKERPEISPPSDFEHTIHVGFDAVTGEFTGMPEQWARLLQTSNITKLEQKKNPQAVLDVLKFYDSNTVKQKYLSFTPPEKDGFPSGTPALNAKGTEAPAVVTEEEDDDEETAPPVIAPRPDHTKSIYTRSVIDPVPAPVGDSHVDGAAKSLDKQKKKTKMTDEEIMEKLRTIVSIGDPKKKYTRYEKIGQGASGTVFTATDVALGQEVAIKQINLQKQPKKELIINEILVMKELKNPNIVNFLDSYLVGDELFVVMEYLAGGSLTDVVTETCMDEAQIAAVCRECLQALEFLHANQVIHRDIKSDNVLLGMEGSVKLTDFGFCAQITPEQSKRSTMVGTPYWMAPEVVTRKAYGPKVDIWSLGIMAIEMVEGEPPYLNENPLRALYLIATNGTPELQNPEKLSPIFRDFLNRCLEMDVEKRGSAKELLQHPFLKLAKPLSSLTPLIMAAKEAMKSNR

[5] = molecular target: Serine/threonine-protein kinase PAK 2 (Homo sapiens) (UniProt Q13177); conditions: at 1 µM
[6] = molecular target: Serine/threonine-protein kinase PAK 3 (Homo sapiens) (UniProt O75914); conditions: at 0.1 µM
Sequence of Serine/threonine-protein kinase PAK 3 (Homo sapiens) (O75914 whole entry, looked up): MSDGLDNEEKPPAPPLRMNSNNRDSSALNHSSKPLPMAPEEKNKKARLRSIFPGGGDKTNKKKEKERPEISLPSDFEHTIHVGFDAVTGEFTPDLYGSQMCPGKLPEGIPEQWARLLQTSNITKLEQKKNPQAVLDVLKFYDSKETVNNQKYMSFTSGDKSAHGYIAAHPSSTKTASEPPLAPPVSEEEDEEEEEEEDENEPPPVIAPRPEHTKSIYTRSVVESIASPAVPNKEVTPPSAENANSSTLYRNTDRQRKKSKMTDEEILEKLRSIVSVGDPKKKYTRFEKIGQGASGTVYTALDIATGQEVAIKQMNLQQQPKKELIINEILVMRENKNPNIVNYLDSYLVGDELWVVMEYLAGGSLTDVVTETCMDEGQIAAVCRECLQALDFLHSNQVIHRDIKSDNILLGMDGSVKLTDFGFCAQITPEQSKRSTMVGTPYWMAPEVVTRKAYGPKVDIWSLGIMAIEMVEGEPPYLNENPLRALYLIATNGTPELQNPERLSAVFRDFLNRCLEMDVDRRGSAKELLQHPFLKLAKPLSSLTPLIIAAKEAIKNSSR

[7] = molecular target: Serine/threonine-protein kinase PAK 3 (Homo sapiens) (UniProt O75914); conditions: at 1 µM
[8] = molecular target: Serine/threonine-protein kinase PAK 5 (Homo sapiens) (UniProt Q9P286); conditions: at 0.1 µM
Sequence of Serine/threonine-protein kinase PAK 5 (Homo sapiens) (Q9P286 whole entry, looked up): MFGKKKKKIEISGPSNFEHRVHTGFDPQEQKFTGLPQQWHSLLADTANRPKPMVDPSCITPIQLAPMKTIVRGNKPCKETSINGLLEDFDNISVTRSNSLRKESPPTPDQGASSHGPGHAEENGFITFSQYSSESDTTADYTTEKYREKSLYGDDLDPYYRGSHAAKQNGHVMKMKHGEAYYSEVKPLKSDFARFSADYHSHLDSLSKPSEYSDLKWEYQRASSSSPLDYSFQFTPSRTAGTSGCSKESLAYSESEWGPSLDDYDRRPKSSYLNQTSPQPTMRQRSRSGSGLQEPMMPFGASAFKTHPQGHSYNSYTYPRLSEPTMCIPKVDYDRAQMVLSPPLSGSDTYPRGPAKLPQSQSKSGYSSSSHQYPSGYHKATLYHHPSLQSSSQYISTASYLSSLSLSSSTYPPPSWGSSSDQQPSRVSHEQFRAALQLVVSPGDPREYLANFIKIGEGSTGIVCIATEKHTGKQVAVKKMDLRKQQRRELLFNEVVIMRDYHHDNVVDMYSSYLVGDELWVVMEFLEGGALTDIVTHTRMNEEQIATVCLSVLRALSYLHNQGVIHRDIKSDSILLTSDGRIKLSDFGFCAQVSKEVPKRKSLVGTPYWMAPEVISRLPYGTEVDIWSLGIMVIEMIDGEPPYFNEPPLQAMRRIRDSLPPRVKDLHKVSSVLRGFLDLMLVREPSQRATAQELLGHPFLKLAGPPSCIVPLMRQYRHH

[9] = molecular target: Serine/threonine-protein kinase PAK 5 (Homo sapiens) (UniProt Q9P286); conditions: at 1 µM
[10] = molecular target: Serine/threonine-protein kinase PAK 6 (Homo sapiens) (UniProt Q9NQU5); conditions: at 0.1 µM;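 further: mean PAK6 inhibition reported from the GSK PKIS screen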
Sequence of Serine/threonine-protein kinase PAK 6 (Homo sapiens) (Q9NQU5 whole entry, looked up): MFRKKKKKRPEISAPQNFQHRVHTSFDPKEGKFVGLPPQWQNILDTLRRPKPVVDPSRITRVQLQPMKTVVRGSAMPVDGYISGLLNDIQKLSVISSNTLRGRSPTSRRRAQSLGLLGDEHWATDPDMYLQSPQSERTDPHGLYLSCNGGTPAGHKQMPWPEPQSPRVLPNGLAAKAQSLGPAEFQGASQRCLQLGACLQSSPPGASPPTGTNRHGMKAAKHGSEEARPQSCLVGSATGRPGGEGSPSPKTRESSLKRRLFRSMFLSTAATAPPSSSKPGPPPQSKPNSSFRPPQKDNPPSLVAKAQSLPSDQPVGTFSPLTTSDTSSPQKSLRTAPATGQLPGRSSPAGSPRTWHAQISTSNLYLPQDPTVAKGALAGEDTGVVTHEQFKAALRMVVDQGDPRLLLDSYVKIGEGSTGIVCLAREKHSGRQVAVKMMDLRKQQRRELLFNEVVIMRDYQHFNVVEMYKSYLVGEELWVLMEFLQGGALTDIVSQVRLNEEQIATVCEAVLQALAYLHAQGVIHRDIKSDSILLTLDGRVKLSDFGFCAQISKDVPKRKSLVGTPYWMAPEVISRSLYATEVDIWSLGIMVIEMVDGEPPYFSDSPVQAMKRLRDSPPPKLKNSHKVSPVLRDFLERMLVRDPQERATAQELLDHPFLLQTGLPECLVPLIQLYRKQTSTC

Sequence of Serine/threonine-protein kinase 26 (Homo sapiens) (Q9P289 2-416 limits assumed): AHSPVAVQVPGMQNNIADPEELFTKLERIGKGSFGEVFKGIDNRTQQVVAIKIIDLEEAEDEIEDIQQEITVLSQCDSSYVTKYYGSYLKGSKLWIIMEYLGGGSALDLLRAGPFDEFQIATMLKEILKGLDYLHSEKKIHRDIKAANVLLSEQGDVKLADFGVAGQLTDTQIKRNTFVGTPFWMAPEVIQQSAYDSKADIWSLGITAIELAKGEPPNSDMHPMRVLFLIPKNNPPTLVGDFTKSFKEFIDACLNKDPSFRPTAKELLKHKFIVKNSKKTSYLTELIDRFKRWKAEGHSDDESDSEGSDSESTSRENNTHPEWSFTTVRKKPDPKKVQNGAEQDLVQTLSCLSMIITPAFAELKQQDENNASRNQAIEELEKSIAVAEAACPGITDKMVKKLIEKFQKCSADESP
Sequence of Serine/threonine-protein kinase PAK 1 (Homo sapiens) (Q13153 whole entry): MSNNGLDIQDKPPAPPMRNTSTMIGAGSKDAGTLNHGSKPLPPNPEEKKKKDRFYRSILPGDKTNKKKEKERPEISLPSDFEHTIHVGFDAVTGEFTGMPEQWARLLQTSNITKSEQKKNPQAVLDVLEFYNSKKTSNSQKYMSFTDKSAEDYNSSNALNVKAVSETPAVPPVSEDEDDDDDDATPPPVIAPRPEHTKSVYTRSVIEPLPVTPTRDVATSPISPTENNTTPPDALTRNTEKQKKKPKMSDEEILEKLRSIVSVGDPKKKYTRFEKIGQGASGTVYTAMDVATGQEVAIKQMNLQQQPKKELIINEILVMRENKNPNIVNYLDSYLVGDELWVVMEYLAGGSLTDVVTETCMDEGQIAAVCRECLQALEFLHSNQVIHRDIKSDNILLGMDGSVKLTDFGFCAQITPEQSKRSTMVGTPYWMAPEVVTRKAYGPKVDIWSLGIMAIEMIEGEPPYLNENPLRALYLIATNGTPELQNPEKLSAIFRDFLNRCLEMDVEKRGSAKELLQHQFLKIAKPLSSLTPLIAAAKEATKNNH

Row | Compound | inhibition [1] | inhibition [2] | inhibition [3] | inhibition [4] | inhibition [5] | inhibition [6] | inhibition [7] | inhibition [8] | inhibition [9] | inhibition [10]
1 | N#Cc1c(NC(=O)c2cccc3ccccc23)sc2c1CCCC2 | 1.23% | 5.02% | 3.74% | 0.12% | 1.16% | 2.52% | 3.41% | -2.18% | -9.6% | 7.76%
2 | Nc1ncnc2occ(-c3ccc(NC(=O)Nc4cc(C(F)(F)F)cc(C(F)(F)F)c4)cc3)c12 | – | 4.71% | 3.65% | 2.1% | 0.99% | 2.26% | 3.84% | 1.39% | 4.07% | 1.06%
3 | CCc1cccc(NC(=O)Nc2ccc(Oc3ccc4nc(NC(=O)OC)[nH]c4c3)cc2)c1 | 2.74% | 1.22% | 2.79% | 0.53% | 0.26% | 0.88% | 2.93% | 8.59% | -2.14% | 15.4%
4 | NS(=O)(=O)c1ccc(N/N=C2\C(=O)Nc3ccc(C(=O)NCCc4c[nH]cn4)cc32)cc1 | 6.15% | 3.1% | 7.85% | 1.34% | 3.15% | 4.63% | 6.49% | 2.86% | 3.33% | 10.1%
5 | COC(=O)Nc1nc2cc(Oc3ccc(NC(=O)Nc4cccc(C(=O)O)c4)cc3)ccc2[nH]1 | 3.41% | 0.04% | 2.31% | -0.12% | -0.31% | 0% | 0.98% | 7.82% | 3.29% | 3.13%
6 | CCn1c(-c2nonc2N)nc2cnc(Oc3cccc(NC(=O)c4ccc(OCCN5CCOCC5)cc4)c3)cc21 | 2.57% | 3.65% | 5.84% | -0.41% | 0.34% | -3.22% | 2.69% | 1.02% | -0.29% | -6.86%
7 | O=C1NC(=O)C(c2cccc(Cl)c2)=C1Nc1ccc(O)c(Cl)c1 | 11.2% | 2.76% | 4.48% | 0.61% | -0.45% | 1.1% | 1.4% | – | – | 3.63%
8 | Nc1nc(-c2ccc3c(c2)C(=Cc2cc(Br)c(O)c(Br)c2)C(=O)N3)cs1 | 15.5% | 2.87% | -1.51% | -2.22% | -1.94% | -4.94% | -1.99% | – | -3.15% | -5.26%
9 | CC1=C(C(=O)Nc2ccc3[nH]ncc3c2)C(c2ccc(F)cc2)NC(=O)N1 (configuration not stated) | -0.49% | 4.25% | 9.83% | -0.87% | -0.03% | 2.64% | 1.55% | -0.45% | 5.58% | 2.39%
10 | COc1ccc(-c2nn3ncccc3c2-c2ccnc(Nc3ccc(Cl)c(C(F)(F)F)c3)n2)cc1 | 0.3% | 2.46% | 0.59% | -0.08% | 0.63% | 2.32% | 2.56% | 1.71% | -1.65% | -0.34%
11 | COc1ccc(COc2ccc(Cc3cnc(N)nc3N)cc2OC)cc1 | 0.63% | 1.82% | 5.79% | 0.46% | 0.32% | 1.75% | 1.06% | 0.6% | 7.84% | 0.33%
12 | c1cnn2ncc(-c3ccnc(Nc4ccc5c(c4)OCCO5)n3)c2c1 | -0.78% | 3.98% | 4.56% | 4.04% | 3.37% | 4.71% | 4.73% | 8.91% | 14.7% | 2.92%
13 | Fc1cccc(COc2ccc(Nc3ncnc4cc(-c5ccc[nH]5)sc34)cc2Cl)c1 | 3.26% | 5.46% | 5.78% | -0.06% | -0.55% | – | 1.96% | – | -0.78% | -2.21%
14 | Cc1ccc(NC(=O)c2ccnc(N3CCCC3)c2)cc1-c1ccc(C(=O)NCC2CC2)cc1 | 6.65% | 5.46% | 8.39% | 1.66% | 0.96% | 4.52% | 5.08% | -9.56% | -5.63% | -2.61%
15 | NCc1ccc(-c2nc(-c3ccc(Cl)c(O)c3)c(-c3ccncc3)[nH]2)cc1 | 0.12% | 1.09% | 2.83% | -1.23% | -1.01% | -0.7% | -0.37% | – | -6.81% | 7.6%
16 | COc1ccc(-c2ccncc2)cc1C(N)=O | -5.1% | 4.54% | 10% | 2.37% | 3.02% | 5.3% | 10.3% | 5.08% | 8.05% | -8.8%
17 | CCn1c(-c2nonc2N)nc2c(N3CCCC3)nccc21 | 0.92% | 3.59% | -4.47% | -2.37% | -1.78% | -2.72% | -1.25% | -6.88% | – | 8.95%
18 | CCn1c(-c2nonc2N)nc2c(C#CC(C)(C)O)nc(OC[C@@H](N)c3ccccc3)cc21 | 14.1% | -5.15% | 1.43% | 3.89% | 36.3% | -1.93% | 0.72% | 87% | 87.7% | 90.8%
19 | CCn1c(-c2nonc2N)nc2cncc(C(=O)N3CC[C@H](N)C3)c21 | 1.04% | 10.1% | 8.87% | 1% | 1.51% | 5.01% | 4.59% | – | 0.61% | -1.48%
20 | COc1cc2ncn(-c3cc(O[C@H](C)c4ccccc4Cl)c(C(N)=O)s3)c2cc1OC | – | 6.45% | 4.82% | 0.59% | 0.45% | 4.18% | 6.53% | 7.14% | 3.97% | 0.91%
21 | CCCN1CCC(Oc2cc(Nc3nc(Nc4cccc(F)c4C(N)=O)c4cc[nH]c4n3)c(OC)cc2Cl)CC1 | 2.1% | -3.06% | 1.83% | -1.01% | -0.56% | -0.46% | -0.24% | 6.57% | 3.44% | 2.36%
22 | CC1=C(C(=O)Nc2ccc3[nH]ncc3c2)C(c2ccc(Cl)c(Cl)c2)CC(=O)N1 (configuration not stated) | -1.05% | 2.74% | 3.36% | 0.48% | -0.06% | 0.86% | 0.53% | 4.97% | -3.2% | 6.11%
23 | O=C1NC(=O)C(c2ccccc2Cl)=C1Nc1cccc(O)c1 | 2.65% | 3.51% | 3.76% | 1.94% | 1.62% | 2.51% | 3.3% | 11.9% | -1.3% | -0.02%
24 | NS(=O)(=O)c1cccc(-c2ccc3c(NC(=O)C4CC4)n[nH]c3c2)c1 | – | -1.17% | 0.04% | -1.52% | -1.15% | -2.1% | -0.67% | 7.33% | -5.95% | 2.48%
25 | COc1cc2ncn(-c3cc(OCc4ccccc4Cl)c(C(N)=O)s3)c2cc1OC | -3.28% | 3.48% | 1.43% | -1.4% | -1.31% | -3.29% | 1.37% | -3.38% | 0.31% | -7.38%
26 | COc1cc2ncn(-c3cc(OCc4ccccc4C(F)(F)F)c(C(N)=O)s3)c2cc1OC | – | 3.79% | 7.26% | 1.94% | 1.77% | 5.55% | 5.02% | 1.8% | 2.59% | -0.96%
27 | CS(=O)(=O)CCNCc1ccc(-c2ccc3ncnc(Nc4ccc(OCc5cccc(F)c5)c(C(F)(F)F)c4)c3c2)o1 | -0.76% | 6.77% | 8.2% | 1.44% | 1.87% | 4.46% | 3.99% | – | -0.07% | -1.22%
